In the library only some 12% were active in any assay of this set; here they are far more common.
JMJD2A Tudor inh = JMJD2A Tudor domain (human) inhibition | 390,000 compounds, 4.4% hits | Potency, µM (series often up to 114 µM), actives largely listed as inhibitors | AID 504339 | AlphaScreen JMJD2A-Tudor / H3K4me3 peptide binding; further: nearly all actives have a fitted effect of over 50% in size
BAZ2B inh = BAZ2B (human) inhibition; AlphaScreen BAZ2B-H3K14Ac peptide displacement; Potency, µM (top dose mostly 114 µM), usual class: inhibitors; 360,000 compounds, 4.4% hits; AID 504333; further: nearly all actives have a fitted effect of over 60% in size
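Complex of BAZ2B and biotin-H3K14Ac (50 nM apiece) forms over 30 min at RT, then faces library compounds up to 110 uM for another 30 min; AlphaScreen beads added, 20 min dark incubation, luminescence read.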
TDP1 inh = inhibitors of human tyrosyl-DNA phosphodiesterase TDP1; Potency, µM (doses to about 130 µM), most hits filed as inhibitors; recombinant TDP1, AlphaScreen DNA substrate cleavage; Q9NUW8; AID 485290; 350,000 compounds, 0.28% hits; further: nearly all actives have a fitted effect of over 40% in size
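AlphaScreen read-out: signal falls as enzyme removes the 3' tyrosine-FITC from a 5'-biotinylated DNA oligo (15 nM, 5 min, RT). Enzyme was E. coli-made recombinant Tdp1 at 1 nM, exposed to compound for 15 min beforehand; beads 10 ug/ml, 10 min.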
G9a inh = G9a (human) methyltransferase inhibition; Q96KQ7; 350,000 compounds, 8.8% hits; Potency, µM (series often up to 102 µM), hits mostly inhibitors; G9a H3K9 monomethylation, AlphaScreen, 2 h; AID 504332; further: nearly all actives have a fitted effect of over 75% in size
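Signal arises when biotinylated H3K9 peptide, once monomethylated, bridges streptavidin donor and antibody-captured acceptor beads. Enzyme at 20 nM was preincubated 15 min with test compounds; peptide 500 nM and SAM 20 uM then reacted for 2 h.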
Sfp inh = blocks B. subtilis Sfp PPTase activity. Potency, µM, most hits filed as inhibitors. 310,000 compounds, 3.5% hits. Biochemical Sfp PPTase activity, qHTS. AID 1490;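 further: the enzyme is Sfp with the accession as filed and its product quenches rhodamine fluorescence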
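Sfp 15 nM + cpd, 15 min RT; start w/ rhodamine-CoA 5 uM, BHQ-2-YbbR 12.5 uM (final); 50 mM Hepes pH 7.6, 10 mM MgCl2, 0.01% NP-40, 0.01% BSA; read 525/598 nm at 0 and 30 min.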
HP1b binding inh = blocks HP1-beta chromodomain binding to methylated histone tails. Potency, µM (doses to about 114 µM), usual class: inhibitors. P83916. 390,000 compounds, 0.56% hits. AlphaScreen HP1-beta / biotin-H3K9me3 peptide binding; further: nearly all actives have a fitted effect of over 70% in size
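Compound inhibition of the preformed complex between 50 nM HP1-beta and 50 nM biotinylated H3K9me3 peptide was read by AlphaScreen. Buffer was PBS pH 7.4 with 0.01% Tween-20. Incubations ran 30 min at room temperature, with 10 ug/mL donor/acceptor beads.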
A number is an active result; ! = not confirmed by another sample; [ ] = another dose, or the depositor's remark. The call rests on the fitted dose curve; in most records, active means well fitted curve in the direction sought with a large enough effect; inconclusive means small, poorly fitted or top-dose-only effect, or another doubt; inactive means no such curve, though single readings can be large; an effect the other way counts as inactive or inconclusive.

For COc1cc2c(cc1NC(=S)Nc1cccc3ccccc13)oc1ccccc12 the results were JMJD2A Tudor inh inconclusive, BAZ2B inh 79µM, TDP1 inh inactive, G9a inh inconclusive, Sfp inh inconclusive and HP1b binding inh inconclusive.
For CCOC(=O)c1ccc(NC(=O)N2C3CCCC2CC(NC(C)=O)C3)cc1 (centres undefined) the results were JMJD2A Tudor inh inactive, BAZ2B inh inactive, Sfp inh inactive and HP1b binding inh inactive.
For CCC1(O)CC2CN(CCc3c([nH]c4ccccc34)[C@@](C(=O)OC)(c3cc4c(cc3OC)N(C)C3[C@]45CCN4CC=C[C@@](CC)([C@@H](OC(C)=O)[C@]3(O)C(=O)OC)[C@H]45)C2)C1 (some centres undefined) the results were TDP1 inh inactive and G9a inh inconclusive.
Screening COc1ccc(N2CCN(C(=O)c3cc(=O)c4ccc(C)cc4o3)CC2)cc1 returned JMJD2A Tudor inh inactive, BAZ2B inh inconclusive, G9a inh inactive[0.501 µM], Sfp inh inactive and HP1b binding inh inactive.
`CN(Cc1ccccc1)C(=O)COc1ccc(C(C)(C)C)cc1` gave JMJD2A Tudor inh inactive, BAZ2B inh inactive, G9a inh inactive, Sfp inh inactive and HP1b binding inh inactive.
`CCCn1c(=O)sc2cc(NC(=O)c3ccccc3OCC)ccc21` gave JMJD2A Tudor inh inactive, BAZ2B inh inactive, TDP1 inh inactive, G9a inh inactive and HP1b binding inh inactive.
For CO/N=C\[C@@H](NS(=O)(=O)c1ccc(C)cc1)[C@H](C)/C=C\CC(=O)OC the results were TDP1 inh inactive[21 µM] and Sfp inh inactive.
O=C(Nc1ccc2oc(-c3cccnc3)nc2c1)c1ccc(Br)o1 was read as JMJD2A Tudor inh inactive, BAZ2B inh inactive, TDP1 inh inactive, G9a inh 20µM, Sfp inh 50µM and HP1b binding inh inactive.
For O=C(NC1CCCC1)c1ccc(CSc2nc3ccncc3n2Cc2ccc(F)cc2)cc1 the results were JMJD2A Tudor inh inactive, BAZ2B inh inactive, TDP1 inh inactive, G9a inh 45µM!, Sfp inh inactive and HP1b binding inh inactive.
COc1ccc(S(=O)(=O)Nc2nnc(CC(C)(C)C)s2)cc1 was read as JMJD2A Tudor inh inactive, BAZ2B inh inactive, TDP1 inh inactive, G9a inh 35.5µM, Sfp inh inactive and HP1b binding inh inactive.
For CC12CCC(C(N)C1=O)C2(C)C (centres undefined) the results were JMJD2A Tudor inh inactive and HP1b binding inh inactive.
Screening O=C(Nc1cccc(F)c1)N1CCCC2(CCN(C(=O)c3cc(C(F)(F)F)cc(C(F)(F)F)c3)CC2)C1 returned G9a inh inactive[12.7 µM] and Sfp inh inactive.
C/C(=N/NC(=O)CNC(=O)c1ccccc1F)c1ccc2c(c1)CCCC2 was read as JMJD2A Tudor inh 32µM, BAZ2B inh inactive, TDP1 inh inactive, G9a inh inactive, Sfp inh inactive and HP1b binding inh inactive.
Screening Cc1cccc(NC(=O)c2ccc(NCCO)c([N+](=O)[O-])c2)n1 returned JMJD2A Tudor inh inactive, BAZ2B inh 89.1µM, TDP1 inh inactive, G9a inh inactive, Sfp inh inactive and HP1b binding inh inactive.
Screening COc1cc2c(cc1OC)C1(CCCC1)CNC2c1ccc([N+](=O)[O-])cc1 (centres undefined) returned JMJD2A Tudor inh inactive, BAZ2B inh inconclusive, TDP1 inh inactive, G9a inh 35µM, Sfp inh inactive and HP1b binding inh inactive.
For COc1ccccc1NC(=O)CC(NC1CCCCC1)C(=O)O (centres undefined) the results were JMJD2A Tudor inh inactive, BAZ2B inh inactive, TDP1 inh inactive, G9a inh 50µM, Sfp inh inactive and HP1b binding inh inactive.
For Cc1nc2c(O)cccc2cc1CO the results were JMJD2A Tudor inh 4.5µM, BAZ2B inh inactive, TDP1 inh inactive, G9a inh 10µM, Sfp inh 71µM and HP1b binding inh inactive.
Screening CON(C)S(=O)(=O)c1cccc(C(=O)Nc2cccc(S(=O)(=O)NC3=NCCCCC3)c2)c1 returned JMJD2A Tudor inh inactive and HP1b binding inh inactive.
For CC1CCN(C(=O)CSc2nc3c([nH]c4ccccc43)c(=O)n2-c2ccccc2)CC1 the results were JMJD2A Tudor inh inactive, BAZ2B inh inactive, TDP1 inh inactive, G9a inh inactive and HP1b binding inh inactive.
For Cc1cccc(N=Nc2c(N)n[nH]c2-c2ccc(Cl)cc2)c1 the results were JMJD2A Tudor inh inconclusive, BAZ2B inh inconclusive, TDP1 inh inactive, G9a inh inactive[0.501 µM], Sfp inh inactive and HP1b binding inh inactive.
`OCCN(CCCn1c(-c2ccncc2)nc2ccccc21)c1nc(CN2CCCCC2)cs1` gave JMJD2A Tudor inh inactive, BAZ2B inh inactive, G9a inh inactive, Sfp inh inactive and HP1b binding inh inactive.
COc1ccc(Nc2nc(-c3ccccc3)c3cc(Br)ccc3n2)cc1 was read as JMJD2A Tudor inh inconclusive, BAZ2B inh inconclusive, TDP1 inh inactive[12.3 µM], G9a inh 13µM and HP1b binding inh inactive.
Screening CCN1C(=O)C(=O)c2cc(C)ccc21 returned JMJD2A Tudor inh inactive, TDP1 inh inactive and HP1b binding inh inactive.
`Cn1c(CC(=O)Nc2ccccc2)nnc1SCCOc1ccccc1` gave JMJD2A Tudor inh inactive, BAZ2B inh inactive, TDP1 inh inactive, G9a inh inactive, Sfp inh inactive and HP1b binding inh inactive.
Screening OC(COC(c1ccc(Cl)cc1)c1ccc(Cl)cc1)CN1CCCC1 (centres undefined) returned JMJD2A Tudor inh inactive, BAZ2B inh inactive, TDP1 inh inactive, G9a inh inactive, Sfp inh inactive and HP1b binding inh inactive.
`Cc1ccc(S(=O)(=O)Nc2ccccc2-c2ccccc2NS(=O)(=O)c2ccc(C)cc2)cc1` gave JMJD2A Tudor inh inactive, BAZ2B inh inactive, TDP1 inh inactive, G9a inh inactive, Sfp inh inactive and HP1b binding inh inactive.
Screening Brc1ccc2[nH]c3c(c2c1)CCC3 returned JMJD2A Tudor inh inconclusive, BAZ2B inh 50.1µM, TDP1 inh inactive, G9a inh inconclusive, Sfp inh inactive and HP1b binding inh inactive.
`c1csc(CNc2ccnc(-c3ccoc3)n2)c1` gave G9a inh inactive[0.501 µM] and Sfp inh 79.4µM.
`C=CCc1cc(Cl)ccc1OCCN1CC(C)OC(C)C1` (centres undefined) gave JMJD2A Tudor inh 2.2µM, BAZ2B inh inconclusive, TDP1 inh inconclusive, G9a inh 4.5µM, Sfp inh inactive and HP1b binding inh inconclusive.
For Brc1ccccc1-c1nnc2sc(Cc3ccccc3)nn12 the results were JMJD2A Tudor inh inactive, BAZ2B inh inactive, TDP1 inh inactive, G9a inh inconclusive, Sfp inh inactive and HP1b binding inh inactive.
CCOC(=O)C1CCN(C(=O)CSc2nnc(-c3ccco3)n2-c2ccccc2)CC1 was read as JMJD2A Tudor inh inactive, BAZ2B inh inactive, TDP1 inh inactive, G9a inh 44.7µM, Sfp inh inactive and HP1b binding inh inactive.
